From PubChem BioAssay (EPA / NIEHS) come the findings set out here.

Molecules are shown by their SMILES. Calls of active or inactive are those of the source. Rule for the calls: active = hit-call score of the fitted dose curve at least 0.9, where 1 is the maximum; inactive = score below 0.9.

Experiment [1] in a line: Tanguay_ZF_120hpf_DP24: Oregon State University Tanguay Lab 24 Hour Post-fertilization zebrafish Assay for Delayed Development (AID 2284390). Summed up:
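Scored at 24 hpf as a binary present/absent call of delayed development by brightfield, with dead embryos not assessed. Embryos (5D wild type, chorion removed with pronase at 4 hpf) dosed statically from 6 hpf at 28 C in 0.64% DMSO.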

Experiment [2] is described as follows: Tanguay_ZF_120hpf_AXIS: Oregon State University Tanguay Lab 120 Hour Post-fertilization zebrafish Assay for Axial Malformation (AID 2284398). Summed up: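 Scoring was binary (present or absent) for body-axis defects, judged by brightfield imaging at 120 hpf in surviving larvae. Exposure was static at 28C from 6 hpf in chorion-free 5D wild-type embryos, with 0.64% DMSO vehicle.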

Experiment [3] can be described thus: Tanguay_ZF_120hpf_BRN: Oregon State University Tanguay Lab 120 Hour Post-fertilization zebrafish Assay for Brain Region Malformation (AID 2284402). Summed up:
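Binary brightfield scoring of brain malformation at 120 hpf in 5D wild-type larvae, chorion removed with pronase at 4 hpf. Static exposure began at 6 hpf, 28C, sealed plates, DMSO 0.64% (vol/vol) as vehicle baseline.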

The nature of experiment [4]: Tanguay_ZF_120hpf_TCHR: Oregon State University Tanguay Lab 120 Hour Post-fertilization zebrafish Assay for Touch Responsive (AID 2284403). Summed up: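 Binary touch-response calls are made at 120 hpf in 5D wild-type zebrafish larvae. These larvae were dechorionated with pronase and exposed singly from 6 hpf in sealed, dark plates at 28 °C with 0.64% DMSO final; dead embryos are excluded.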

A short description of experiment [5]: Tanguay_ZF_120hpf_ANY: Oregon State University Tanguay Lab 120 Hour Post-fertilization zebrafish Assay for Any Mortality and Malformation (AID 2284404). Summed up: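 Dechorionated Tropical 5D wild-type embryos, one per well from 6 hpf, static exposure in sealed, dark plates at 28C until 120 hpf, 0.64% DMSO final. Brightfield scoring of mortality and malformations as binary presence/absence, pooling 13 morphology endpoints.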

A short description of experiment [6]: CCTE_Padilla_ZF_Score.Edema: CCTE's 144 Hour Post-fertilization zebrafish Assay Score for Edema Malformation, Padilla Lab (AID 2284406). Summed up:
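Edema scored at 6 dpf by two blinded observers under a stereo microscope, in single outbred wild-type larvae exposed from 6-8 hpf in sealed wells (Hanks', 26C, 14:10 h light) and chemical-free after a 5 dpf rinse.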

The nature of experiment [7]: CCTE_Padilla_ZF_Score.Spine: CCTE's 144 Hour Post-fertilization zebrafish Assay Score for Spine Malformation, Padilla Lab (AID 2284407). A digest of the protocol: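 Spine malformation scored at 6 dpf by two independent blinded observers under stereomicroscope, after static sealed exposure from 6–8 hpf at 26C in Hanks' solution with rinse on 5 dpf. Positive-direction fit against DMSO control.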

Experiment [8] in a line: CCTE_Padilla_ZF_Score.Swim_bladder: CCTE's 144 Hour Post-fertilization zebrafish Assay Score for Swim Bladder Malformation, Padilla Lab (AID 2284408). A digest of the protocol: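 Swim bladder inflation scored at 6 dpf by two blinded observers under a stereo microscope. Exposure ran from 6–8 hpf in sealed wells of 10% Hanks' at 26C, with rinsing at 5 dpf; DMSO served as baseline.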

Experiment [9] is described as follows: CCTE_Padilla_ZF_Score.Position: CCTE's 144 Hour Post-fertilization zebrafish Assay Score for Position, Padilla Lab (AID 2284409). Summed up: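 Wild-type zebrafish embryos (with chorions) exposed singly from 6–8 hpf in sealed wells of Hanks' solution at 26C, rinsed at 5 dpf. At 6 dpf, blinded assessors scored abnormal water-column position by brightfield stereomicroscopy, relative to DMSO.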

The nature of experiment [10]: CCTE_Padilla_ZF_Score.Living: CCTE's 144 Hour Post-fertilization zebrafish Assay Score for Viability, Padilla Lab (AID 2284410).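 Note: larval death at 6 dpf judged by absent heartbeat or coagulation.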 A digest of the protocol:
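Mortality at 6 dpf, judged as absent heartbeat or coagulation by two blinded observers, after sealed static exposure beginning at 6–8 hpf at 26C. Larvae were rinsed free of chemical at 5 dpf, and activity was fitted relative to DMSO.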

A short description of experiment [11]: CCTE_Padilla_ZF_Score.General: CCTE's 144 Hour Post-fertilization zebrafish Assay Score for General Malformation, Padilla Lab (AID 2284411). A digest of the protocol:
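Malformation, death and hatching were scored at 6 dpf by two blinded observers under a stereo microscope. Embryos were dosed singly from 6-8 hpf in sealed plates of 10% Hanks' at 26C and rinsed on 5 dpf; DMSO baseline.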

The nature of experiment [12]: CCTE_Padilla_ZF_Score.Tail: CCTE's 144 Hour Post-fertilization zebrafish Assay Score for Tail Malformation, Padilla Lab (AID 2284414). A digest of the protocol: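 Tail malformations were scored at 6 dpf by two blinded assessors under a stereo microscope. Chorionated embryos had been exposed from 6-8 hpf in sealed wells of 10% Hanks' at 26 C, then rinsed free of chemical at 5 dpf.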

Experiment [13] in a line: CCTE_Padilla_ZF_Score.Blood_pooling: CCTE's 144 Hour Post-fertilization zebrafish Assay Score for Blood Pooling, Padilla Lab (AID 2284415). A digest of the protocol:
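Blood pooling was scored at 6 dpf under a stereo microscope by two blinded assessors, fitted upward against DMSO. Single embryos were dosed at 6–8 hpf in 10% Hanks', kept sealed at 26C (14:10 h cycle) and rinsed at 5 dpf.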

Experiment [14] is described as follows: CCTE_Padilla_ZF_Score.Craniofacial: CCTE's 144 Hour Post-fertilization zebrafish Assay Score for Craniofacial Malformation, Padilla Lab (AID 2284405). Summed up:
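Craniofacial defects were scored at 6 dpf by two blinded observers using stereomicroscopy. Exposure of wild-type embryos began at 6–8 hpf in sealed wells of 10% Hanks' solution at 26C, with chemical removed by rinsing at 5 dpf.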

The next experiment relates to TTR (gene 7276). Briefly: CCTE_GLTED_hTTR_0.125uM: CCTE's human Transthyretin (hTTR) Inhibition Assay, with 0.125uM TTR, Great Lakes Toxicology and Ecology Division (GLTED) Lab (AID 2284431).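 Note: hits lower the fluorescence signal relative to DMSO baseline.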 Summed up: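 Activity is defined as decreased ANSA fluorescence (ex 380, em 475) from human transthyretin, 0.125uM, following 2-hour chemical exposure in a cell-free setup, with DMSO as baseline.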

Consider `CN(C(=O)C(F)(F)C(F)(F)C(F)(F)F)[Si](C)(C)C`, for which the result in experiment [1], in experiment [2], in experiment [3], in experiment [4], in [5] and in experiment [6] was inactive. For the same molecule, the outcome in experiment [7], in experiment [8], in [9], in experiment [10], in experiment [11] and in experiment [12] was inactive. Besides, the molecule was classed as inactive in [13].

As to `OC(O)C(F)(F)C(F)(F)F`, the molecule was called inactive in experiment [1], in experiment [2], in experiment [3], in experiment [4], in experiment [5] and in [6]. The call in experiment [7], in experiment [8], in experiment [9], in experiment [10], in [11] and in experiment [12] was inactive. In addition, in experiment [13], the molecule was called inactive.

As for `CCN(CCO)S(=O)(=O)C(F)(F)C(F)(F)C(F)(F)C(F)(F)C(F)(F)C(F)(F)C(F)(F)C(F)(F)F`, the molecule was classed as inactive in experiment [1], in experiment [2], in [3], in experiment [4], in experiment [5] and in experiment [14]. Also, the result in [6], in [7], in experiment [8], in [9], in experiment [10] and in [11] was inactive. The result in [12] and in experiment [13] was inactive.

In the case of `OCC(F)(F)C(F)(F)C(F)(F)CO`, the outcome in [1], in [2], in experiment [3], in [4], in experiment [5] and in experiment [6] was inactive. In addition, the result in [7], in experiment [8], in experiment [9], in experiment [10], in experiment [11] and in experiment [12] was inactive. For the same molecule, the call in [13] was inactive.

As for `C=CC(=O)OCCC(F)(F)C(F)(F)C(F)(F)C(F)(F)F`, the result in experiment [1], in [2], in experiment [3], in experiment [4], in experiment [5] and in experiment [14] was inactive. Moreover, the call in experiment [6], in experiment [7], in experiment [9], in [12] and in experiment [13] was inactive. The AC50 in [8] was 88.3 µM (active); in [10], 20.9 µM (active); in experiment [11] it was 76.7 µM (active).

Turning to `O=S(=O)(Cl)C(F)(F)C(F)(F)C(F)(F)C(F)(F)C(F)(F)C(F)(F)C(F)(F)C(F)(F)F`, the molecule was called inactive in experiment [1], in [2], in experiment [3], in [4], in experiment [5] and in experiment [11]. In addition, the result in experiment [12] and in experiment [13] was inactive. Besides, the AC50 in experiment [6] is 33.5 µM (active); in experiment [7] it was 88.8 µM (active); in experiment [8], 12.1 µM (active); in [9] it was 81.7 µM (active); in experiment [10], 88.8 µM (active).

On to `Nc1cc([N+](=O)[O-])cc(Cl)c1O`, for which, in experiment [11], the molecule was classed as inactive.

`NCC(F)(F)C(F)(F)C(F)(F)C(F)(F)C(F)(F)C(F)(F)F`: the AC50 in [6] and in experiment [11] was 75.3 µM (active) in each case. In addition, the result in experiment [7], in experiment [8], in experiment [9], in experiment [10], in [12] and in [13] was inactive.

Consider `CCN(CC)c1ccc(C=O)cc1`, for which, in experiment [11], the outcome was inactive.

For the molecule `CCN=C1C=CC(=C(c2ccc(N(CC)CC)cc2)c2ccc(N(CC)CC)cc2)c2ccccc21`, the AC50 in the experiment with TTR (gene 7276) is 1.85 µM (active).

As to `OCC(F)(F)C(F)(F)C(F)(F)C(F)(F)C(F)(F)C(F)(F)CO`, the outcome in [1], in [2], in experiment [3], in experiment [4], in experiment [5] and in experiment [7] was inactive. Moreover, the molecule was called inactive in experiment [9], in experiment [10], in experiment [12] and in [13]. Further, the AC50 in [6] is 62.9 µM (active); in experiment [8], 11.6 µM (active); in experiment [11], 47.7 µM (active).

As to `O=C(Cl)C(F)(F)C(F)(F)C(F)(F)C(F)(F)C(F)(F)C(F)(F)F`, the AC50 in experiment [6] and in experiment [11] was 76.8 µM (active) each time. In addition, the call in experiment [7], in experiment [8], in experiment [9], in experiment [10], in experiment [12] and in experiment [13] was inactive.

With `NS(=O)(=O)C(F)(F)C(F)(F)C(F)(F)C(F)(F)C(F)(F)C(F)(F)F`, the AC50 in [1] is 57.6 µM (active); in experiment [5] it was 10.6 µM (active); in experiment [6] it was 2.27 µM (active); in [8] it was 2.66 µM (active); in experiment [9], 2.51 µM (active); in experiment [10] it was 4.62 µM (active). Moreover, in experiment [11], the AC50 is 2.27 µM (active). For the same molecule, the call in [2], in [3], in experiment [4], in experiment [7], in experiment [12] and in [13] was inactive.

Take `c1ccc(C[P+](c2ccccc2)(c2ccccc2)c2ccccc2)cc1`: the outcome in experiment [11] was inactive.

Regarding `O=C(O)CCC(F)(F)C(F)(F)C(F)(F)C(F)(F)C(F)(F)C(F)(F)C(F)(F)F`, the molecule was called inactive in [1], in [2], in experiment [3], in experiment [4], in [5] and in experiment [6]. In addition, the molecule was called inactive in experiment [7], in experiment [8], in [9], in experiment [10], in experiment [11] and in experiment [12]. Besides, the call in experiment [13] was inactive.
